# Screens deposited in PubChem BioAssay by National Center for Advancing Translational Sciences (NCATS).
# POLI inh: inhibitors of human DNA polymerase iota. Pol iota fluorescent replication assay, 10 min. Potency, µM (doses to about 115 µM), for the others: at the highest dose activity, negative = inhibition, hits mostly inhibitors. hit rate 1% among 390,000. Q9UNA4
#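 Fluorescent replication assay read twice, at 0 min and 10 min after adding 50 nM (final) substrate. Enzyme (10 nM) and compounds were first incubated 15 min at room temperature; enzyme-free buffer wells were negative controls.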
# TDP1 inh: blocks human tyrosyl-DNA phosphodiesterase 1 | Q9NUW8 | recombinant TDP1, AlphaScreen DNA substrate cleavage | Potency, µM (series often up to 130 µM), inactives show at the top dose activity change, negative = inhibition, usual class: inhibitors | hit rate 0.28% among 350,000 | AID 485290; further: on the % scale 0 is the no-effect control and ±100 the full control effect; nearly all actives have a fitted effect of over 40% in size
#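 AlphaScreen read-out: signal falls as enzyme removes the 3' tyrosine-FITC from a 5'-biotinylated DNA oligo (15 nM, 5 min, RT). Enzyme was E. coli-made recombinant Tdp1 at 1 nM, exposed to compound for 15 min beforehand; beads 10 ug/ml, 10 min.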
# POLK inh: inhibitors of human DNA polymerase kappa. AID 588579. Q9UBT6. hit rate 0.53% among 400,000. Potency, µM (top dose mostly 107 µM), inactives show at the top dose activity, negative = inhibition, hits mostly inhibitors. purified Pol kappa, fluorescent DNA synthesis assay, 10 min; further: on the % scale 0 is the no-effect control and ±100 the full control effect
#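 Enzyme at 10 nM met test compounds for 15 min at room temperature. Substrate addition (50 nM final) began the reaction, which was monitored by fluorescence at 0 and 10 min.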
# POLB inh: blocks human DNA polymerase beta activity; P06746; Pol beta primer extension/strand displacement, fluorescence kinetic; Potency, µM (doses to about 114 µM), inactives show at the top dose activity change, negative = inhibition, hits mostly inhibitors; hit rate 1.3% among 340,000; further: on the % scale 0 is the no-effect control and ±100 the full control effect
#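 Curves were derived by four-parameter Hill fits of normalized qHTS data. The kinetic fluorescent primer-extension read was taken at 0 and 10 min after 50 nM substrate, following a 15 min room-temperature preincubation of 10 nM enzyme with compounds.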
# POLH inh: blocks human DNA polymerase eta activity. AID 588591. hit rate 1.2% among 390,000. recombinant Pol eta, fluorescent DNA replication assay. Potency, µM (series often up to 114 µM), for the others: at the highest dose activity change, negative = inhibition, actives largely listed as inhibitors. Q9Y253; further: on the % scale 0 is the no-effect control and ±100 the full control effect
# Target sequence (Q9Y253 whole entry, looked up): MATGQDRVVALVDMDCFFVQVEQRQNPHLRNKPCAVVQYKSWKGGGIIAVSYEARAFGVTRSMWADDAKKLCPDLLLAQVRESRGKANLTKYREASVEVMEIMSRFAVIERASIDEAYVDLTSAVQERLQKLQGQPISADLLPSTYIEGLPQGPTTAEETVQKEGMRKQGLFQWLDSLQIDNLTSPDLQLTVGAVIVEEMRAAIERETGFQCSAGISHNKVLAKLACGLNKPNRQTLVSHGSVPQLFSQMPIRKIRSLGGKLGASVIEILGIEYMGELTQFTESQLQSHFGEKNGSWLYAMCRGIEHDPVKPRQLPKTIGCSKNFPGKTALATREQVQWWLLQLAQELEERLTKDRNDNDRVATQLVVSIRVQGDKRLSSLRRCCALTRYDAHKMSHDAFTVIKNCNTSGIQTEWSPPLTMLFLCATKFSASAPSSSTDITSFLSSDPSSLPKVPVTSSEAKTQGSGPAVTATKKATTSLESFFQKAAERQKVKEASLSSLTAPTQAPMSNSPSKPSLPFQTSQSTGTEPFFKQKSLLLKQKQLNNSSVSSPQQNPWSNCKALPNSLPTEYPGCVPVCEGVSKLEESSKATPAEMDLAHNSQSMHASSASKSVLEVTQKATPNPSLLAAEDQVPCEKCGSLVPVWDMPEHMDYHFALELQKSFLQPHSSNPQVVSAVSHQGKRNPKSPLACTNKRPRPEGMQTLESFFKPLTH
#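 Pol eta (10 nM) was preincubated with compounds for 15 min at room temperature, after which fluorescent replication substrate (50 nM final) was added to start the reaction. Fluorescence was read kinetically at 0 and 10 min.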
# * hit, by the source's call; ? = inconclusive; . = no result shown; [ ] = another dose, or the depositor's remark. Sampled rows, rich in hits. Any-hit rate of the full collection: about 2.4%. The call rests on the fitted dose curve; in most records, active means well fitted curve in the direction sought with a large enough effect; inconclusive means small, poorly fitted or top-dose-only effect, or another doubt; inactive means no such curve, though single readings can be large; an effect the other way counts as inactive or inconclusive. Potency means the concentration at half of the fitted maximal effect.
SMILES,POLI inh,TDP1 inh,POLK inh,POLB inh,POLH inh
O=C(Cn1ncn2c(cc3ccccc32)c1=O)NCc1ccco1,?,-8.0%,3.0%[60.1 µM],50.1µM*,89.1µM*
COc1cc2c(s1)c1cnn(Cc3ccccc3F)c(=O)c1n2C,.,-0.3%,.,.,.
COc1cc(NC(=O)CSc2ccc(-c3ccco3)nn2)cc(OC)c1,50.1µM*,1.2%,-32.6%,?,-17.4%
CN(C)c1ccc(/C=C/c2ccnc3c(O)cccc23)cc1,3.9%,.,-8.9%,.,.
O=S(=O)(Nc1nc(-c2ccccc2)cs1)c1cc(Cl)ccc1Cl,?,5.9%,-43.2%,44.7µM*,?
CCOc1ccc(Nc2cc(C)nc3nncn23)cc1,5.3%,2.3%,-16.7%,-3.9%,-7.6%
NC(=O)c1oc2ccccc2c1NC(=O)c1nc2ccccc2s1,?,79.4µM*,-22.5%,?,?
Fc1ccc(-c2nnc(Cc3nnc(-c4ccc(F)cc4)o3)o2)cc1,-4.8%[58.9 µM],-1.0%,-15.7%,39.8µM*,3.3%
Cc1ccc2c(c1)-c1c(cnn1CC(=O)N1CCN(c3cccc(C(F)(F)F)c3)CC1)CO2,16.7%,2.0%,-14.3%,-10.2%,-12.3%
Nc1c(C(=O)Nc2ccc(S(=O)(=O)N3CCCC3)cc2)sc2nc3ccc(OC(F)(F)F)cc3cc12,?,1.4%,-6.4%,28.2µM*,39.8µM*
Cc1ccc(NC(=O)Cn2cnc3onc(-c4ccc(F)cc4)c3c2=O)c(Cl)c1,8.3%,2.1%,2.9%,13.7%,-0.5%
C=CCn1c(SC(C)C#N)nc2ccccc2c1=O (centres undefined),18.3%,1.1%,-4.1%,.,.
COc1cccc(/C=C2\Oc3cc(OCC(=O)N4CCC[C@H]4C(=O)O)ccc3C2=O)c1,1.4%,.,-3.8%,-1.8%,44.7µM*
C[C@@H]1C(NC(=O)c2ccccc2)CC2CC1C2(C)C (some centres undefined),18.5%,10µM*,2.7%,-2.8%,-15.6%
CC(=O)Nc1sc2c(c1C#N)CCN(Cc1ccccc1)C2,59.1%,.,-10.9%,-1.8%,-15.4%
CCCNC(=O)N1N=C(c2ccc(N)cc2)c2cc3c(cc2C1C)OCO3 (centres undefined),.,16.1%,8.0%[60.1 µM],.,.
O=C(Nc1ccccc1)Nc1nc(Nc2cc(F)cc(F)c2)nc(NC2CCCC2)n1,.,0.8%,.,.,.
O=C(NCc1ccccc1)c1ccc(NC(=O)C2CCCCC2)cc1,-13.3%,.,2.0%,.,-11.5%
COC(=O)N1C2CC3(C)C=C(C)OC1(C)C3c1ccccc12 (centres undefined),.,8.6%[12.3 µM],.,.,.
COc1ccc(OCC(=O)Nc2cccc(-c3nc4ccccc4o3)c2)cc1,?,-3.1%,1.2%,?,-7.4%
CCc1nnc(SCc2cc(C)ccc2C)c2cc3sc(C)cc3n12,9.9%,0.0%,-4.2%,7.3%,-7.7%
COc1ccc(-c2csc(NC(=S)NC(=O)c3cccs3)n2)cc1OC,?,0.0%,-11.4%,?,20µM*
CCc1ccc(OCC(=O)NNC(=O)Cc2cccs2)cc1,57.9%,5.4%,-18.1%,20µM*,?
Cc1ccc(C)c2c1NC(C(=O)O)C1CC=CC21 (centres undefined),11.2µM*,?,3.16µM*,.,.
O=C(COC(=O)c1ccc([N+](=O)[O-])o1)NCCCc1ccccc1,?,-0.3%,-23.5%,.,89.1µM*
SMILES,POLI inh,TDP1 inh,POLK inh,POLB inh,POLH inh
O=C(N/N=C\c1ccncc1)c1ccc(Br)s1,21.0%,4.0%,8.2%,-18.7%,-9.8%
CC(C)C[C@H]1COC(c2ccc(Br)cc2)=N1,.,3.1%[234 µM],-8.3%,.,.
CC(/C=C1\SC(=S)N(CC(=O)O)C1=O)=C\c1ccccc1,?,4.3%,-2.5%[60.1 µM],1.3%,?
CC(=O)Nc1ccc(C(=O)NNC(=O)CCc2ccccc2)cc1,?,1.0%,-8.7%,39.8%,-10.1%
CCc1ccc(NC(=O)C(C)OC(=O)c2ccc(NS(=O)(=O)c3ccc(C)c([N+](=O)[O-])c3)cc2)cc1 (centres undefined),?,8.5%,?,-2.5%,79.4µM*
CCCOC(=O)C1=C(C)N(C)C(=O)NC1c1cc2c(cc1[N+](=O)[O-])OCO2 (centres undefined),4.47µM*,-5.1%,79.4µM*,?,-7.6%
CCCCCCCCCCCCCCCCCC(=O)OCC(C)O (centres undefined),.,-7.1%,?,.,.
N[C@@H](CCCCNC(=O)CCCC[C@@H]1SC[C@H]2NC(=O)N[C@H]12)C(=O)O,.,29.2%,7.4%[60.1 µM],.,.
Cc1ccnc(NC(=O)c2cc3ccccc3o2)c1,23.5%,0.1%,0.0%,.,-0.4%
Cc1ccc(CN(Cc2cc3cc4c(cc3[nH]c2=O)OCCO4)Cc2nnnn2Cc2ccco2)cc1,20µM*,.,70.8µM*,28.2µM*,?
CCn1c(CSc2n[nH]c(N)n2)nc2cc(C(=O)O)ccc21,50.1µM*,-7.0%,-17.2%,?,?
CN(C)C1CCN(CCCOc2ccc(-c3ccc(C#N)cc3)cc2)C1 (centres undefined),.,14.1%,14.5%[60.1 µM],.,.
Cc1cc(C)cc(NC(=O)c2ccc(NC(=O)c3ccco3)cc2)c1,8.6%,5.7%,-10.9%,29.8%,-12.5%
O=C(COC(=O)c1cc(-c2cccs2)nc2ccccc12)NCc1ccco1,?,-10.3%,89.1µM*,22.4µM*,11.2µM*
CC(=O)Nc1ccc(C(=O)Nc2nc(-c3cccnc3)cs2)cc1,78.6%,70.8µM*,-17.5%,-1.5%,12.8%
CCN(CC)c1ccc(/C=C/C2=C3C=CC=CC3NC=C2)cc1 (centres undefined),1.26µM*,.,-20.5%,.,.
COc1ccc(NC(=O)c2cc(-c3ccccc3Cl)on2)cc1OC,79.4µM*,.,?,16.1%,-4.3%
Cc1nc(-c2cccc(NC(=O)c3ccc(-n4nccc4C)cc3)c2)cs1,-8.0%,2.7%,-13.6%,.,-8.5%
COc1cc(O)c2c(=O)c(O)c(-c3ccc(O)c(O)c3)oc2c1,.,9.5%,0.947µM*,.,.
COc1ccc(OC)c(Nc2cc3ccccc3c(=O)[nH]2)c1,31.6µM*,.,-6.1%,.,?
O=C(C(c1ccccc1)c1ccccc1)N1CCN(CCN2C(=O)c3cccc4cccc(c34)C2=O)CC1,15.5%,1.9%,-19.6%,17.7%,-12.4%
C=C(C)C(=O)Nc1cccc(C2=NOC3(C2)C[C@@H](C(N)=O)N(C(=O)c2ccc(OC)cc2)C3)c1 (some centres undefined),7.08µM*,11.2µM*,14.1µM*,2.82µM*,2.82µM*
Cc1ccccc1Cn1ccc(NC(=O)c2cc3ncc(Br)cn3n2)n1,11.7%,?,-2.0%,20µM*,-3.2%
O=C1c2ccccc2C(=O)N1c1ccc2ccccc2n1,.,1.5%,.,.,.
CCCC(CCC)C(=O)Nc1cccc(-c2nc3cccnc3s2)c1C,-9.8%,2.6%,-10.0%,-11.4%,-11.5%
